What all share (assay): NCI-60 one-dose screen, 48 h (100 = growth as untreated, 0 = no growth, -100 = all killed)
In one assay the test system is SK-MEL-2 melanoma. To be noted: 10 µM unless noted.
The test system of the next assay is EKVX NSCLC. To be noted: 10 µM unless noted.
A further assay deals with SN12C renal. To be noted: 10 µM unless noted.
A further assay concerns UO-31 renal. To be noted: 10 µM unless noted.
A further assay deals with TK-10 renal. To be noted: 10 µM unless noted.
Another assay deals with ACHN renal. To be noted: 10 µM unless noted.
The next assay has as its system CAKI-1 renal. To be noted: 10 µM unless noted.
The next assay concerns A498 renal. To be noted: 10 µM.
Another assay relates to HL-60(TB) leukemia. To be noted: 10 µM unless noted.
The test system of another assay is CCRF-CEM leukemia. To be noted: 10 µM unless noted.

Each structure is given as a SMILES string. Compounds without any hit were thinned out: in the full panel of roughly 83,000, 20% have a hit.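 Note: values are percent growth. 100 is the growth of untreated cells, values between 100 and 0 indicate rising inhibition; between -100 and 0 indicates cell death.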 Unmarked numbers belong to inactive results. The source made the active and inactive calls. Rule for the calls: active = growth percent below 10; inactive = the rest.

In the case of `O=C1Nc2ccccc2C2c3cccn3-c3ccccc3CN12` (centres undefined), the growth in the assay on SK-MEL-2 melanoma was 6.54% (active); in the assay with EKVX NSCLC, 67.8%; in the assay with SN12C renal it was 69.4%; in the assay on UO-31 renal, 60%; with TK-10 renal it was 71.8%; in the assay on ACHN renal, 81.6%. Besides, the growth in the assay with CAKI-1 renal was 63.4%; in the assay with A498 renal, 41.1%; with HL-60(TB) leukemia, 44.6%.
In the case of `Nc1cc2nc3ccccc3nc2cc1N`, the growth in the assay with SK-MEL-2 melanoma is 107%; in the assay on EKVX NSCLC, 84.8%; in the assay on SN12C renal, 80.5%; in the assay on UO-31 renal it was 74.2%; with TK-10 renal, 110%; in the assay with ACHN renal it was 99.2%. Also, the growth is 101% with CAKI-1 renal, 78.3% with A498 renal, 87.5% in the assay on HL-60(TB) leukemia and 94% in the assay on CCRF-CEM leukemia.
For `Cc1ccc(C(Cc2ccccc2)NCCO)cc1` (centres undefined), the growth was 54.7% in the assay with SK-MEL-2 melanoma; 100% with EKVX NSCLC; 102% in the assay with SN12C renal; 86.1% in the assay with UO-31 renal; 88% in the assay on TK-10 renal; 89.6% in the assay on ACHN renal. In addition, the growth was 98% in the assay with CAKI-1 renal, 97.9% in the assay with A498 renal and 91.4% with HL-60(TB) leukemia.
On to `CSc1nc(Cl)cc(N2CC2)n1`, for which the growth with SK-MEL-2 melanoma was 120%; with EKVX NSCLC, 106%; with SN12C renal, 104%; in the assay on UO-31 renal it was 114%; in the assay on TK-10 renal, 107%; with ACHN renal, 109%. Also, the growth is 98.3% in the assay with CAKI-1 renal, 122% in the assay with A498 renal and 96.6% with HL-60(TB) leukemia.
As to `CC(=O)Nc1nc2c(s1)CC[C@@]1(C)C2=CC[C@H]2[C@@H]3CC[C@H](O)[C@@]3(C)CC[C@@H]21`, the growth is 47.4% in the assay on SK-MEL-2 melanoma; 92.5% in the assay on EKVX NSCLC; 74% in the assay on SN12C renal; 80.3% in the assay with UO-31 renal; 91.1% in the assay with TK-10 renal; 63.9% in the assay with ACHN renal. The growth is 44.1% in the assay on CAKI-1 renal, 67.8% in the assay with A498 renal, 29.3% with HL-60(TB) leukemia and 38.8% in the assay on CCRF-CEM leukemia.
Turning to `O=C1N[C@@H]2[C@@H](O)[C@@H](O)[C@H](O)C[C@H]2c2cc3c(c(O)c21)OCO3`, the growth with SK-MEL-2 melanoma was -63.6% (active); in the assay with EKVX NSCLC, -26.3% (active); with SN12C renal it was -18.4% (active); in the assay with UO-31 renal it was -31% (active); with TK-10 renal, -12.6% (active); with ACHN renal, -45.5% (active). Besides, the values for the growth in the assay with CAKI-1 renal, with A498 renal and with HL-60(TB) leukemia were -7.77% (active), -53.4% (active) and -37.8% (active), respectively.
With `O=C1C=C2C(=CCOC2O)O1` (centres undefined), the growth in the assay on SK-MEL-2 melanoma was 10.4%; in the assay on EKVX NSCLC, 103%; in the assay with SN12C renal it was 35.1%; with UO-31 renal, -11.6% (active); in the assay on TK-10 renal, -37.2% (active); in the assay with ACHN renal, -18.7% (active). Moreover, the growth was -13.2% (active) in the assay with CAKI-1 renal and 107% in the assay with A498 renal.
Take `COc1ccc(/C=C\c2cc(OC)c(OC)c(OC)c2)cc1OCC(=O)Nc1nc2ccc(C(F)(F)F)cc2s1`: the growth in the assay on SK-MEL-2 melanoma was -2.78% (active); in the assay with EKVX NSCLC, 77.3%; in the assay with SN12C renal it was 45.8%; with UO-31 renal, 21%; in the assay with TK-10 renal, 8.6% (active); in the assay on ACHN renal it was 38.2%. Besides, the growth was 24.5% in the assay on CAKI-1 renal, 14.3% in the assay with A498 renal and 11.8% with HL-60(TB) leukemia.
As for `NC(=S)c1cn(C2OC(CO)C(O)C2O)c2ncnc(N)c12` (centres undefined), the growth in the assay with SK-MEL-2 melanoma is -58.1% (active); in the assay with EKVX NSCLC, -4.9% (active); in the assay on SN12C renal it was -10.5% (active); with UO-31 renal, -9.32% (active); with TK-10 renal it was -29.5% (active); in the assay with ACHN renal, -6.08% (active). The growth in the assay on CAKI-1 renal is -36.6% (active); with A498 renal, -32.5% (active); with HL-60(TB) leukemia it was -72.9% (active); with CCRF-CEM leukemia, -40.6% (active).
Consider `CCOC(=O)N1CC1`, for which the growth in the assay with SK-MEL-2 melanoma was 105%; in the assay on EKVX NSCLC, 84%; with SN12C renal it was 95.8%; in the assay with UO-31 renal, 80.7%; in the assay with TK-10 renal it was 112%; with ACHN renal it was 94.8%. Moreover, the growth was 95.1% with CAKI-1 renal and 111% in the assay with A498 renal.
`COC(=O)CCC1=C(C)c2cc3[n-]c(cc4nc(cc5[n-]c(cc1n2)c(CCC(=O)OC)c5C)C=C4C)cc3C.[Cd+2]`: the growth in the assay on SK-MEL-2 melanoma is 32.4%; with EKVX NSCLC, 62.2%; with SN12C renal, 71.2%; with UO-31 renal it was 71.7%; in the assay on TK-10 renal, 33.4%; with ACHN renal, 67.9%. The values for the growth with CAKI-1 renal and in the assay on A498 renal were 63.3% and 34.4%, respectively.
In the case of `CC[C@H](C)[C@H](NC(=O)[C@H]1CCCCN1C)C(=O)N(C)[C@H](C[C@@H](OC(C)=O)c1cccc(C(=O)N[C@@H](Cc2ccccc2)C[C@H](C)C(=O)O)n1)C(C)C`, the growth in the assay on SK-MEL-2 melanoma is 36.3%; in the assay on EKVX NSCLC it was 59.6%; in the assay with SN12C renal, 28.1%; in the assay with UO-31 renal, 44.7%; in the assay with TK-10 renal, 29%; with ACHN renal it was 32.3%. Moreover, the growth was 13.7% in the assay on CAKI-1 renal, -2.46% (active) in the assay with A498 renal and -40% (active) in the assay with HL-60(TB) leukemia.
As for `COC1OC(CO)C(O)C(O)[CH]1[Hg][O]C(C)=O` (centres undefined), the growth was 107% in the assay with SK-MEL-2 melanoma; 111% in the assay on EKVX NSCLC; 88.5% with SN12C renal; 101% in the assay with UO-31 renal; 111% in the assay on TK-10 renal; 98.5% in the assay with ACHN renal. In addition, the growth is 101% in the assay with CAKI-1 renal, 106% in the assay on A498 renal and 94.6% in the assay on HL-60(TB) leukemia.
Regarding `CC[C@H](C)[C@H](NC(=O)C12C3C4C1C1C2C3C41NC(C)=O)C(=O)N(C)[C@H](C[C@@H](OC(C)=O)c1nc(C(=O)N[C@@H](Cc2ccccc2)C[C@H](C)C(=O)OC)cs1)C(C)C` (some centres undefined), the growth was 49.2% in the assay on SK-MEL-2 melanoma; 38.6% in the assay on EKVX NSCLC; 25.6% in the assay on SN12C renal; 59.8% in the assay with UO-31 renal; 62% with TK-10 renal; 36.6% in the assay with ACHN renal. The growth was 74.1% in the assay with CAKI-1 renal, -10.4% (active) in the assay on A498 renal and -13.3% (active) in the assay on HL-60(TB) leukemia.
For the molecule `C/C(Cc1ccc(Cl)cc1)=C(\c1ccc(OCCN2CCOCC2)cc1)c1ccc(OC(=O)Cc2ccccc2)cc1`, the growth is 84.9% in the assay on SK-MEL-2 melanoma; 93.3% with EKVX NSCLC; 93.8% with SN12C renal; 67.5% in the assay with UO-31 renal; 86.7% in the assay on TK-10 renal; 104% in the assay with ACHN renal. Moreover, the results for the growth with CAKI-1 renal and in the assay with A498 renal were 71.6% and 98.6%, respectively.

The values are drawn from PubChem BioAssay (NCI).
